Measurements taken from PubChem BioAssay AID540275 (National Center for Advancing Translational Sciences (NCATS), 2011).
Among all 320,000 compounds or so, about 620 (0.19%) were called active. Inconclusive results (about 6%) are left out. No stated cut-off is given here; in the data, active means activation above about 80%; inconclusive means between about 30% and that limit; inactive means weaker than that. The sample as a whole holds a higher share of actives than the screen did.

target: Transient receptor potential cation channel subfamily V member 1 (Homo sapiens) (UniProt Q8NER1); experiment: HTS Assay for Compounds that Act as Agonists of the Vanilloid Receptor 1; conditions: TRPV1-expressing cells, Fluo-8 calcium influx, agonist mode; at 8.33 µM; hits give high values; further: 0% is about no effect
Description: The transient receptor potential ion channel, family V, number 1, (TRPV1) is one of the most important molecular transducers of painful stimuli and a potential target for analgesic drug development. Although recent clinical trials with orthosteric antagonists have not produced a successful drug because of a hyperthermia side effect and their tendency to block thermal noxious pain, this ion channel is undeniably well placed in the pain pathway, and the idea of blocking pain signals before they enter the CNS is an excellent concept and of proven efficacy when TRPV1 agonists are used. We propose a new approach involving allosteric modulation to impose an activity-dependent constraint within the context of inflammation and tissue damage that would alter the responsiveness of the channel in a way that an orthosteric vanilloid antagonist cannot achieve. We believe that the allosteric modulator approach has not been explored for this target. The main goal of this proposal is to identify additional, new, potent allosteric modulators of TRPV1 that can be used to investigate TRPV1 function. Our recent report provides evidence of proof of concept, but the compounds are just at the edge of utility in terms of potency. […] The question of whether they can be used as analgesic agents is complex, but if suitable compounds are identified then testing for analgesic properties will be conducted. NIH Chemical Genomics Center [NCGC] NIH Molecular Libraries Probe Centers Network [MLPCN] MLPCN Grant: MH089480-1A1 Assay Submitter (PI): Michael Iadarola, National Institute of Dental and Cranofacial Research
Upon TRPV1 activation in TRPV1 cells, the channel opens and extracellular cations flow through the channel into the cytosol. A calcium binding dye (Fluo-8) becomes fluorescent when bound to calcium. This dye is pre-loaded into cells and is used as a marker for calcium influx. The amount of accumulated calcium is precisely quantified using the FDSS kinetic reader and the calcium dye. For the HTS assay, freshly prepared cells are plated at a density of 2000/well in 3 ul medium in 1536-well plates and cultured overnight at 35.5C. Cells will be loaded with 1 ul of the homogeneous calcium dye (ABD Bioquest) at room temperature for 40 to 90 minutes. Plates will be loaded into the FDSS kinetic reader and a 1 sec / cycle for 10 second baseline signal will be measured. Compound library will then be added with a pintool at 23 nl and measured kinetically for 3 minutes. This portion of the read is considered the agonist portion of the screen. Following the 3 minutes of incubation, an on board pipettor will deliver 1 ul of capsaicin for a final concentration equal to the EC20. Signal will be measured kinetically for an additional 2 minutes. This portion of the read is considered the allosteric enhancer portion of the screen. The FDSS reader has a standard filter set capable of measuring calcium bound Fluo-8 (ex=480 and em=520 nm).

Chain of Transient receptor potential cation channel subfamily V member 1 (Homo sapiens) (Q8NER1 whole entry, looked up): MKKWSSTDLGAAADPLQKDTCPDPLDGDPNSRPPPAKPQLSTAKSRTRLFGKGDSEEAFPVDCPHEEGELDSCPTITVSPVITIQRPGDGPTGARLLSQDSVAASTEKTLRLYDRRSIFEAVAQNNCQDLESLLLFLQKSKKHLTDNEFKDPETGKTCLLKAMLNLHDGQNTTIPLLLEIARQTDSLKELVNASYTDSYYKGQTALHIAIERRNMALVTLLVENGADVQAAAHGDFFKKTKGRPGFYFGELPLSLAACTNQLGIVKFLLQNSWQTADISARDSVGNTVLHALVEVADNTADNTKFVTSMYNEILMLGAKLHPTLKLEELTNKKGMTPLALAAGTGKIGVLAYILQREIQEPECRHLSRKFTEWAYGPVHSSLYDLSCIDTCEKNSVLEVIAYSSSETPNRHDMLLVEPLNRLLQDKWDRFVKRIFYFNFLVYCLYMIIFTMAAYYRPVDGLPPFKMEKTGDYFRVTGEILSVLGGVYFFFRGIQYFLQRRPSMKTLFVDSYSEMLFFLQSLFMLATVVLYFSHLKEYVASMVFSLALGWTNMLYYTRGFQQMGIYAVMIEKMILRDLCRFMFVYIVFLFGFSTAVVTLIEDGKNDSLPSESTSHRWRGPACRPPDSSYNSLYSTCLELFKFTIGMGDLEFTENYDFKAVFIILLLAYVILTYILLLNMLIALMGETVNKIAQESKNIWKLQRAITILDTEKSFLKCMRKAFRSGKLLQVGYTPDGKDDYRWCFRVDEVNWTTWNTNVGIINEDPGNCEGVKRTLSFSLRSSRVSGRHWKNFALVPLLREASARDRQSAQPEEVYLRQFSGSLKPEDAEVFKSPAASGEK

| SMILES | activation |
| --- | --- |
| O=C(c1cc(COc2cccc(C(F)(F)F)c2)on1)N1CCSCC1 | 81.1% (active) |
| CC1CCCCC1NC(=O)NC(=O)COC(=O)C1=NN(c2ccccc2)C(=O)CC1 (stereo not drawn) | 0.278% (inactive) |
| CCN(CC(=O)Nc1ccccc1OC)C(=O)CC1CC2CCC1C2 (stereo not drawn) | 23.5% (inactive) |
| CCN(CC(=O)Nc1ccccc1C(F)(F)F)C(=O)C1CCN(C(=O)Nc2ccccc2)CC1 | 1.3% (inactive) |
| CCCCN(CC(=O)Nc1cccc(S(=O)(=O)N2CCCC2)c1)Cc1nc2ccccc2c(=O)[nH]1 | 26.8% (inactive) |
| O=S(=O)(Nc1cccc2cccnc12)c1cccc2cccnc12 | 3.75% (inactive) |
| CC(C)(C)c1ccc(NC(=O)NCc2ccco2)cc1 | 89.3% (active) |
| O=C(Nc1ccc(F)cc1)c1cc2c(s1)CCCC2 | 87.7% (active) |
| COc1ccc(NS(=O)(=O)c2cc(NC(=O)COc3ccccc3F)ccc2OC)cc1 | 0.255% (inactive) |
| CN(C(=O)CSc1nnc(-c2ccc(C(C)(C)C)cc2)n1C)C1CCS(=O)(=O)C1 (stereo not drawn) | 1.75% (inactive) |
| Cc1nonc1C1CCCN1C(=O)c1cc(COc2cccc(C(F)(F)F)c2)on1 (stereo not drawn) | 2.83% (inactive) |
| COc1ccc(NC(=O)CC2SC(N3CCCCC3)=NC2=O)cc1OC (stereo not drawn) | 1.55% (inactive) |
| COc1ccc(NC(=O)COC(=O)c2n[nH]c3ccccc23)c(OC)c1 | 2.58% (inactive) |
| O=C1/C(=C\c2ccsc2)NC(=S)N1c1ccccc1 | 2.57% (inactive) |
| O=C(NC1CCCC1)c1cc(-c2ccccc2)on1 | 22.2% (inactive) |
| O=C(COc1ccccc1Cl)N1N=C(c2cccs2)CC1c1ccco1 (stereo not drawn) | 17.2% (inactive) |
| CCN(CC)c1ccc(NC(=O)c2ccc(Cl)nc2)cc1 | 82% (active) |
| CCOc1ccc(CCNC(=O)Nc2ccccc2)cc1OCC | 91.3% (active) |
| COc1cc2ccccc2cc1C(=O)N1CCOCC1 | -0.849% (inactive) |
| O=C(NC1Cc2ccccc2C1)c1cc(COc2cccc(C(F)(F)F)c2)on1 | 3.63% (inactive) |
| O=C(C1CC(=O)N(C2CCCC2)C1)N1CCN(c2cccc(C(F)(F)F)c2)CC1 (stereo not drawn) | 9.27% (inactive) |
| CC(=O)Nc1ccc(S(=O)(=O)NC(C)C(=O)OCCOc2ccc(F)cc2)cc1 (stereo not drawn) | 3.17% (inactive) |

| SMILES | activation |
| --- | --- |
| O=C(CSc1nnc(CN2CCCC2)n1-c1ccc(F)cc1)c1ccc2c(c1)OCO2 | 4.88% (inactive) |
| CC(NC(=O)COC(=O)c1cc(=O)[nH]c2ccccc12)c1ccccc1 (stereo not drawn) | 3.95% (inactive) |
| C/C(=N\NC(=O)c1cccc(N2CCCC2=O)c1)c1ccc(N)cc1 | -0.551% (inactive) |
| Cc1ccc(C(=O)OCC(=O)Nc2ccc(Cl)cn2)cc1S(=O)(=O)N1CCOCC1 | 7.43% (inactive) |
| CCOC(=O)c1sc(N)c(C#N)c1COC(=O)C1=COCCO1 | -7.68% (inactive) |
| COc1ccc(NC(=O)Cn2cc(C(=O)c3ccncc3)c(=O)c3cc(C)ccc32)cc1Cl | 3.63% (inactive) |
| COc1ccc(-c2c(-c3cc(OC)cc(OC)c3)n(C)c3ccc(-c4ccn[nH]4)cc23)cc1 | -1.55% (inactive) |
| Cc1cccn2c(=O)c3cc(C(=O)NCC4CCCO4)c(=N)n(Cc4ccc(F)cc4)c3nc12 (stereo not drawn) | 84.1% (active) |
| O=C(c1cc2cc(Br)cc(Br)c2oc1=O)N1CCOCC1 | 87.7% (active) |
| Cc1sc2ncnc(N3CCC(C(=O)Nc4ccc(F)cc4Cl)CC3)c2c1C | 1.84% (inactive) |
| COc1ccc(S(=O)(=O)N2CCOCC2)cc1NC(=O)Cc1coc2cc(C)ccc12 | -0.0282% (inactive) |
| O=C(CNS(=O)(=O)c1ccc2c(c1)OCCCO2)N1CCN(c2ccc(F)cc2)CC1 | -2.51% (inactive) |
| CCN(c1ccccc1)S(=O)(=O)c1cccc(C(=O)NCc2ccccc2CN2CCOCC2)c1 | 10.7% (inactive) |
| CC(C)CCN1CCC(C)(NC(=O)c2ccccc2)C1=O (stereo not drawn) | -3.6% (inactive) |
| COc1cc(C(=O)NNC(=O)CN2C(=O)NC3(CCCC3)C2=O)cc(OC)c1OC | -0.801% (inactive) |
| COc1cccc(N2CCN(CC(=O)Nc3ccnn3C3CCCC3)CC2)c1 | 1.23% (inactive) |
| COc1cc(/C=N/NC(=O)c2ccc(N3CCCC3=O)cc2)ccc1O | 82.8% (active) |
| Cc1c(/C=N\NC(=O)c2cc3ccccc3o2)c2ccccc2n1C | -1.62% (inactive) |
| O=c1c2ccccc2ccc2ccc(P(=O)(O)O)cc12 | -0.0431% (inactive) |
| CCOc1ccc(OCC(=O)OC(C)C(=O)NC2CCCCC2C)cc1 (stereo not drawn) | 11.7% (inactive) |
| O=C(NC1CC1)c1cccc(Br)c1 | -0.868% (inactive) |
| Cc1ccc(C(CC(=O)O)NC(=O)c2ccc(S(=O)(=O)N3CCCC3)cc2)cc1 (stereo not drawn) | -0.421% (inactive) |

| SMILES | activation |
| --- | --- |
| CC(C)(C)C(=O)OCc1nc(-c2ccc(O)c(O)c2)cs1 | 91.2% (active) |
| Cc1cccc(C(=O)Nc2ccc3c(c2)C(=O)N(CC(C)C)C3=O)c1 | 80.9% (active) |
| N#Cc1cccc(NC(=O)C2CCCN(C(=O)c3ccc(Cl)cc3)C2)c1 (stereo not drawn) | 11.9% (inactive) |
| O=C(Nc1cc(-c2ccccc2)nn1-c1ccccc1F)c1ccc([N+](=O)[O-])cc1 | -1.91% (inactive) |
| CC(C)c1ccc(S(=O)(=O)N2CCN(C(C)C(=O)NC3CCCC3)CC2)cc1 (stereo not drawn) | 10.1% (inactive) |
| CCOc1cc(NC(=O)Nc2ccccc2)c(OCC)cc1NC(=O)CC | 3.84% (inactive) |
| Cc1csc(=O)n1CCC(=O)OCC(=O)NNC(=O)c1ccc(Br)cc1 | 2.91% (inactive) |
| COc1ccc(S(=O)(=O)N2CCOCC2)cc1NC(=O)CSc1cc(C)ccc1C | 18.3% (inactive) |
| Cc1cnc(NC(=O)c2ccc(Cl)nc2)s1 | 1.7% (inactive) |
| O=C1C=C(c2cccc(Cl)c2O)C[C@@H](c2ccc(F)cc2)C1 | 15.9% (inactive) |
| COc1ccccc1CNS(=O)(=O)c1cc(C(=O)NCc2ccccn2)c(Cl)cc1Cl | -2.79% (inactive) |
| CC(=O)c1c(C)[nH]c(C(=O)COc2ccc3c(C)cc(=O)oc3c2)c1C | -2.89% (inactive) |
| O=C(/C=C/c1ccc(Cl)c([N+](=O)[O-])c1)c1cccnc1 | -3.27% (inactive) |
| COc1ccccc1-c1sc2ccccc2c1-c1ccc(Br)nc1 | 1.98% (inactive) |
| CN1CCN(c2ccc(NC(=O)c3cc(Cl)c4c(c3)OCCO4)cc2)CC1 | -4.8% (inactive) |
| CN1CCN(S(=O)(=O)c2ccc(N3CCN(c4ccccc4O)CC3)c([N+](=O)[O-])c2)CC1 | 4.24% (inactive) |
| NC(=O)NC(CC(=O)NNC(=O)c1ccccn1)c1ccc(Cl)cc1 (stereo not drawn) | 0.614% (inactive) |
| O=C(NCC(=O)N1CCCCCCC1)c1ccccc1Cl | 4.74% (inactive) |
| Cc1ccc(C(=O)CN2C(=O)NC3(CCOc4ccccc43)C2=O)s1 (stereo not drawn) | -5.77% (inactive) |
| CCOc1ccc(NC(=O)COC(=O)C2CCC(=O)N2)c([N+](=O)[O-])c1 (stereo not drawn) | 2.66% (inactive) |
| Cc1ccc(NC(=O)c2cc3ccccc3o2)cc1 | 102% (active) |
| COc1ccc([C@H]2CC(=O)C=C(/C=C/c3ccc(Cl)cc3)C2)cc1 | 6.1% (inactive) |

| SMILES | activation |
| --- | --- |
| CCOc1ccc(CCNC(=O)COC(=O)c2c(OC)cccc2OC)cc1OCC | -2.55% (inactive) |
| Cc1ccc(S(=O)(=O)NCCC(=O)NCc2ccc(Cl)cc2)cc1C | 21.8% (inactive) |
| O=C(N/N=C/c1cccc(Br)c1)c1ccc(N2CCCC2=O)cc1 | 14.1% (inactive) |
| CC1CCN(C2=NC(=O)/C(=C/c3ccc(O)cc3)S2)CC1 | 2.66% (inactive) |
| CCOC(=O)c1ccccc1NC(=O)COC(=O)C(Cc1c[nH]c2ccccc12)NC(C)=O (stereo not drawn) | 17.5% (inactive) |
| CC(C)c1nc(N2CCOCC2)c(C#N)c2c1COC(C)(C)C2 | 13.5% (inactive) |
| CC1(C)O[C@@H]2[C@H](O1)[C@@H](COS(=O)(=O)O)O[C@H]2n1ccc(=O)[nH]c1=O | -5.53% (inactive) |
| COc1ccc(C(=O)N2CCN(c3ncccn3)CC2)cc1S(=O)(=O)N1CCOCC1 | 4.11% (inactive) |
| C=C1CCC(N(O)c2cc(C)on2)C(=C)CCC2C1CC2(C)C (stereo not drawn) | 13.2% (inactive) |
| Cc1cccc(N2C(=O)c3ccc(C(=O)Nc4cccc(C(=O)O)c4)cc3C2=O)c1 | -0.654% (inactive) |
| CN(C)C(=O)c1ccc(NC(=O)COC(=O)c2cc3c(s2)CCCCC3)cc1 | 1.68% (inactive) |
| CC(C(=O)Nc1ccc(S(=O)(=O)N2CCCC2)cc1)N(C)Cc1ccc(F)cc1 (stereo not drawn) | 17.2% (inactive) |
| OCC[C@H]1C[C@H](O)[C@@H](O)[C@]2(Cc3ccccc3CO2)O1 | 1.78% (inactive) |
| COc1ccc(OC)c(/C=C/C(=O)c2ccc3c(c2)OCO3)c1 | 25.2% (inactive) |
| O=C(O)/C=C/c1cn(Cc2ccccc2)nc1-c1cccs1 | 2.25% (inactive) |
| NC(=O)NCCCC(=O)O | 5.36% (inactive) |
| Cc1ccc(C2=NN(C)c3nc4ccccc4n3C2)cc1 | 84.2% (active) |
| CC(NC(=O)COC(=O)c1ccc(Cl)cc1O)c1ccc(F)cc1 (stereo not drawn) | 96.5% (active) |
| CSc1ccc(Cl)c(C(=O)OCC(=O)N2CCNC2=O)c1 | 5.56% (inactive) |
| O=C(Nc1ccc(C(F)(F)F)cc1)c1cccc(-n2cnnn2)c1 | 11.1% (inactive) |
| O=C1NCCn2nc3ccccc3c21 | -1.33% (inactive) |
| COC(=O)c1cc(Oc2ccc(S(=O)(=O)N3CCOCC3)cc2[N+](=O)[O-])cc(C(=O)OC)c1 | -0.765% (inactive) |
